Tau FP inhib = qHTS for Inhibitors of Tau Fibril Formation, Fluorescence Polarization; hit rate 0.39% among 280,000; K18 P301L tau heparin fibrillization, Alexa594 FP, 6 h; Microtubule-associated protein tau (Homo sapiens), P10636; Potency, µM (top dose mostly 57.7 µM), for the others: at the highest dose activity, negative = inhibition, usual class: inhibitors; AID 1468, 2008; note: potency is the fitted concentration of half-maximal effect; nearly all actives have a fitted effect of over 55% in size
Target sequence (P10636 561-689 P618L limits assumed): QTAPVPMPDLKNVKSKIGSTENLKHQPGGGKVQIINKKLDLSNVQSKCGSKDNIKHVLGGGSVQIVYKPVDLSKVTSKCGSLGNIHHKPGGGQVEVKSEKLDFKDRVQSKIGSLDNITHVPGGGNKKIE
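Heparin (20 uM) drove fibril formation of recombinant tau K18 P301L, 15 uM unlabeled with 0.24 uM Alexa 594 label, for 6 hr at 37 C in 100 mM sodium acetate pH 7. Fluorescence polarization (555/632 nm) read 1 hr after 30 uM ThT.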
JMJD2E inh = qHTS Assay for Inhibitors of Human Jumonji Domain Containing 2E (JMJD2E); Lysine-specific demethylase 4E (Homo sapiens), B2RXH2; JMJD2E catalytic domain, FDH-coupled NADH fluorescence (FDH is formaldehyde dehydrogenase); Potency, µM (highest dose often 57.1 µM), for inactives: at the highest dose activity change, negative = inhibition, actives largely listed as inhibitors; hit rate 1.6% among 230,000; AID 2147, 2009; active = well fitted inhibition curve with a large enough effect, not every such curve was filed as active; inconclusive = small, poorly fitted or top-dose-only effect, or another doubt; inactive = no such curve, though single readings can be large or run the other way;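 note: potency is the fitted concentration of half-maximal effect; 0% = wells with enzyme and -100% = buffer wells without enzyme; nearly all actives have a fitted effect of over 50% in size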
Target sequence (B2RXH2 1-337 limits assumed): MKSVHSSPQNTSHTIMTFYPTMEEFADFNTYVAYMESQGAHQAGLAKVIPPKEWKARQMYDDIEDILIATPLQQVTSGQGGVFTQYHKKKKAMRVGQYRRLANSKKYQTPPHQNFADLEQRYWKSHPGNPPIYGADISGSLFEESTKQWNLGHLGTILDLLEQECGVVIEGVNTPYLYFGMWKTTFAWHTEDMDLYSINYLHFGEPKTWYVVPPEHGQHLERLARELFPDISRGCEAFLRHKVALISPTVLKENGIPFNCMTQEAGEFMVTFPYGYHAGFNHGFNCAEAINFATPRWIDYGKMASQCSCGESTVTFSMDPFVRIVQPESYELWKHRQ
Tau fluor cs = Counterscreen qHTS for Inhibitors of Tau Fibril Formation, Fluorescence Polarization; tau K18 P301L Alexa594 fluorescence, heparin fibrillization; hit rate 0.93% among 280,000; Potency, µM (highest dose often 57.7 µM), for inactives: top-dose activity change, negative = decrease; note: potency is the fitted concentration of half-maximal effect; nearly all actives have a fitted effect of over 55% in size
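Human tau K18 P301L (15 uM unlabeled, 0.24 uM Alexa 594-labeled) in 100 mM sodium acetate pH 7 with 20 uM heparin, 6 hr at 37 C. ThT 30 uM added, 1 hr ambient; Alexa 594 FP and total fluorescence read at 555/632 nm.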
Coupling enz = qHTS Assay for Inhibitors of Fructose-1,6-bisphosphate Aldolase from Giardia Lamblia: Coupling assay counterscreen; coupling enzyme system counterscreen, AmpLite Red fluorescence; activity change, negative = inhibition, % at 58.2 µM, hits read low; AID 2472, 2010; hit rate 0.67% among 290,000; in the data active = activity change below about -30%
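First, compound is pin-transferred into glyceraldehyde-3-phosphate coupling-enzyme reagent at 57.5 uM final and held 10 min at RT. Next, substrate, coupling system and AmpLite Red are added. After 20 min RT, fluorescence (525/598 nm) is read.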
Tau fibril ThT = qHTS for Inhibitors of Tau Fibril Formation, Thioflavin T Binding. AID 1460, 2008. Microtubule-associated protein tau (Homo sapiens), P10636. Potency, µM (titrated, usually from 57.4 µM), inactives show at the highest dose activity, negative = inhibition, actives largely listed as inhibitors. hit rate 2.1% among 270,000. recombinant tau K18 P301L, heparin-induced fibrillization, ThT fluorescence; note: potency is the fitted concentration of half-maximal effect; nearly all actives have a fitted effect of over 55% in size
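ThT emission at 510 nm, taken 1 hr after adding 30 uM dye, quantifies aggregates formed when 20 uM heparin acts on human tau K18 P301L for 6 hr at 37 C.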
* = called active by the depositor; ? = inconclusive; . = no result shown; [ ] = dose if it differs, or a comment. Most compounds without a hit are left out; they make up all but 3% or so of the library. Unless noted, calls come from the whole dose curve; as a rule, active = well fitted curve in the direction sought with a large enough effect; inconclusive = small, poorly fitted or top-dose-only effect, or another doubt; inactive = no such curve, though single readings can be large; an effect the other way counts as inactive or inconclusive. Unless noted, % is set by controls: 0 for no effect and ±100 for the full control effect.

SMILES	Tau FP inhib	JMJD2E inh	Tau fluor cs	Coupling enz	Tau fibril ThT
CC(=O)NC(c1ccco1)c1ccc2cccnc2c1O (stereo unspecified)	1.3%	25.1µM*	-10.0%	-0.2	-15.6%
CN(C)c1ccc(C(=O)Nc2ccc(O)c3c(=O)cc(-c4ccccc4Cl)oc23)cc1	8.4%	?	-17.9%	-0.5	-13.2%
Oc1cc2c(cc1C(c1ccc(Br)cc1)N1CCCC1)OCO2 (stereo unspecified)	-10.0%	?	?	-12.6	22.4µM*
CCOC(=O)C1=C(O)c2ccccc2C(=O)/C1=C\c1ccc(CC)cc1	20µM*	?	?	-47.6*	14.1µM*
O=C(/C=C/c1cccc(Cl)c1)Nc1ncccn1	3.2%	5.5%	-3.1%	1.7	-10.2%
CCOC(=O)c1cc(S(=O)(=O)N2CCN(c3ccccc3OC)CC2)[nH]n1	-7.3%	.	-4.3%	.	3.2%
N#Cc1c(N)sc(=S)c2c1CCCC2	-2.9%	3.9%	?	-18.1	14.1µM*
O=C(CCn1c(=O)c2cccn2c2cccnc21)NCc1cccc(Br)c1	0.6%	.	-1.7%	.	9.8%
Cc1ccccc1NC(=O)c1ccccc1NC(=O)Cc1cccc2ccccc12	-9.1%	-7.0%	-25.4%	5.2	1.2%
O=[N+]([O-])c1ccc(N2CCN(C(=S)Nc3cccc(F)c3)CC2)cc1	-6.8%	-7.8%	?	-2.1	15.8µM*
O=[N+]([O-])c1ccc(NC(=S)NCCc2ccc(Cl)cc2)cc1	12.6µM*	-4.2%	7.94µM*[quencher]	-6.4	?
C[C@H]1Cc2c(-c3ccccc3)nc3c(c2CO1)CN(S(=O)(=O)c1ccc(C#N)cc1)CC3	-3.0%[11.6 µM]	2.5%[11.4 µM]	-13.3%[11.6 µM]	0.3	-5.2%[11.5 µM]
CCN(CC)CCCn1c(-c2ccccc2)nc2c(N3CCOCC3)nc(C)nc21	?	?	-18.2%	-3.0	-3.0%
O=C(NNC(=O)c1cc(O)c(O)c(O)c1)NC1CCCCC1	-9.0%	7.08µM*	-12.5%	-3.9	?
CCOc1ccc(-c2n[nH]c(C)c2Oc2ccc(OC)cc2)c(O)c1	?	?	14.1µM*[quencher]	-13.7	-18.8%
COc1ccccc1NC(=O)C1=C(C)Nc2c(C(=O)Nc3ccc(C)cc3)cnn2C1c1cccc(OC)c1OC (stereo unspecified)	-7.9%	.	-24.6%	.	-9.1%
C=CCn1c(N)c(C(=O)Nc2cccc(C)c2)c2nc3ccccc3nc21	?	?	11.2µM*[quencher]	-33.8*	?
Cc1c(Cl)cccc1NC(=O)Cn1c(=O)n(Cc2ccco2)c(=O)c2sc3ccccc3c21	-11.8%	.	-17.6%	.	0.2%
O=C(Nc1c(Cl)cccc1Cl)c1cccc2c1C(=O)N(C1CCCCC1)C2	-10.1%	.	-26.6%	.	?
O=C1N(Cc2ccccc2Cl)c2ccccc2C1(O)c1c[nH]c2ccccc12 (stereo unspecified)	-5.3%	.	?	.	-9.6%
Cn1c(-c2ccccc2)cc(=O)c2ccccc21	-2.2%	1.6%	6.8%	0.4	-2.2%
CCC1=NN2C(=N)/C(=C\c3ccc(SCc4ccco4)o3)C(=O)N=C2S1	6.1%	-9.0%	-28.7%	4.0	10µM*
CC1OC(OCC2OC(Oc3c(-c4ccc(O)c(O)c4)oc4cc(O)cc(O)c4c3=O)C(O)C(O)C2O)C(O)C(O)C1O (stereo unspecified)	-13.7%	11.2µM*	-16.7%	-2.1	?
COCCN(CCOC)c1nc(C)nc2c1nc(-c1ccccc1)n2CCN(C)C	2.8%	?	-7.7%	0.4	-7.5%
CCOc1ccccc1CNCc1cccn1-c1nnc(N2CCN(c3ccccc3)CC2)s1	-8.6%	.	-7.5%	.	?
SMILES	Tau FP inhib	JMJD2E inh	Tau fluor cs	Coupling enz	Tau fibril ThT
COc1ccc(/C=C/C(=O)Nc2ccc(N3CCOCC3)cc2)cc1	3.6%	?	?	0.7	3.98µM*
O=C(/C(=C/c1ccc(Cl)cc1)c1nc2ccccc2[nH]1)c1cccs1	?	-1.3%	-28.6%	-0.7	15.8µM*
Cc1ccc(Nc2nc(-c3ccncc3)nc3ccccc23)cc1	-8.0%	?	-20.1%	1.2	-2.1%
COc1ccc(Cl)cc1NC(=O)c1c(NCc2cccs2)sc2c1CCCC2	-3.8%	.	?	.	?
CC(C)OC(=O)/C(C#N)=C/c1ccc(-c2ccc(Cl)c(Cl)c2)o1	-10.7%	.	-0.9%	.	12.2%
O=C(c1ccc2c(c1)CCN2S(=O)(=O)c1ccc(Cl)cc1)N1CCN(c2ccc(F)cc2)CC1	-0.6%	.	-21.3%	.	-7.7%
CCN1CCN(c2ncc3c(n2)CCN(CC(C)C)C3)CC1	5.1%	.	-5.4%	.	-10.4%
CC(=O)Nc1ccc(NC(=O)/C=C/c2ccc3c(c2)OCO3)cc1	-2.2%	?	-11.8%	1.8	?
COC(=O)c1sc(NC(=O)c2ccc(Cn3cc(Cl)cn3)o2)c(C#N)c1C	?	?	?	19.1	25.1µM*
Cc1nnc(NC(=O)c2ccc(S(=O)(=O)N(C)Cc3ccccc3)cc2)o1	1.6%	?	-7.6%	3.8	-12.6%
CC(C)c1ccc(Nc2ncnc3c2nc2n3CCCC2)cc1	6.4%	.	-14.4%	.	-15.8%
O=[N+]([O-])c1cc(F)c2cccnc2c1O	?	87.4%	-20.7%	-28.1	7.94µM*
CCCCCc1cc(=O)oc2c(C(CCN3CCCCC3)c3ccc(OC)cc3)c(OC)cc(OC)c12 (stereo unspecified)	5.9%	?	20.4%	-0.9	-16.6%
CCN(CC)S(=O)(=O)c1cccc(NC(=O)/C=C/c2cccc([N+](=O)[O-])c2)c1	-18.2%	3.2%	12.6µM*[quencher]	-3.1	?
CSC1=NSC2=NC(=O)/C(=C\c3cccs3)C(=N)N12	12.3%	-5.0%	-7.0%	-0.6	14.1µM*
O=[N+]([O-])c1cccc2c(Cl)ccnc12	-10.1%[2.34 µM]	?	-2.8%	-9.4	-8.2%

Screening data as filed in PubChem.
